Measurements taken from the supplement of paper PMC10849652.
About 7,900 targets were measured; listed, in parts, are those with a hit and a random draw of the rest. About 0.6% of all pairs of compound and target were hits. Unmarked numbers belong to inactive results.

Legend:
Experiment in all cases: log2 fold change, soluble protein after heating vs DMSO (PISA); higher = thermal stabilisation; K562 cells, 10 uM, 30 min; active = over 0.2 and 3.5 SD of the protein, either way, in both replicates (recomputed)
[1] = compound: CC[C@@H]1C(=O)N(C)c2cnc(Nc3ccc(C(=O)NC4CCN(C)CC4)cc3OC)nc2N1C1CCCC1
Procedure, shortened: (§1)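 Quantification of soluble protein used TMTpro 16plex LC-MS/MS, with channel sums equalised. Samples were the supernatant after 21,000xg for 90 min of pooled aliquots from K562 cells (2×10^6 cells/mL) treated with 10 μM compound for 30 min, heated for 3 min over 48°C-58°C, and extracted in PBS with 0.5% NP-40 at 4°C. Values, from duplicates, describe thermal stability against control samples on a log2 fold-change scale.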

volasertib = compound: CC[C@@H]1C(=O)N(C)c2cnc(Nc3ccc(C(=O)N[C@H]4CC[C@H](N5CCN(CC6CC6)CC5)CC4)cc3OC)nc2N1C(C)C [volasertib]
Procedure, shortened: as §1

[2] = compound: CC[C@H](C)N1C=C(C2=C(C=C(C=C21)C3=CN=C(C=C3)N4CCNCC4)C(=O)NCC5=C(C=C(NC5=O)C)C)C
Procedure, shortened: as §1

epoxomicin = compound: CC[C@H](C)[C@@H](C(=O)N[C@@H]([C@@H](C)O)C(=O)N[C@@H](CC(C)C)C(=O)[C@]1(CO1)C)NC(=O)[C@H]([C@@H](C)CC)N(C)C(=O)C [epoxomicin]
Procedure, shortened: as §1

[3] = compound: CCn1c(C(=O)N(C2CC2)C2CC2)cc2c3c(ncn3C)c(Nc3cc(C)n(C)n3)nc21
Procedure, shortened: as §1

[4] = compound: CCn1cc(-c2ccnc3[nH]c(-c4cccc(CN(C)C)c4)cc23)c(-c2ccc(NC(=O)N(C)C)cc2)n1
Procedure, shortened: as §1

[5] = compound: CN(C)CC(=O)Nc1ccc2[nH]c(=O)c3ccccc3c2c1
Procedure, shortened: as §1

rosiglitazone = compound: CN(CCOC1=CC=C(C=C1)C[C@H]2C(=O)NC(=O)S2)C3=CC=CC=N3 (racemic) [rosiglitazone]
Procedure, shortened: as §1

[6] = compound: CN1C2=C(C3=C1C(=O)N(N=C3)CC4=CC(=CC=C4)N)SC(=C2)S(=O)C
Procedure, shortened: as §1

[7] = compound: CN1CCC(CNc2ccc3ncc(-c4cccc(OC(F)(F)F)c4)n3n2)CC1
Procedure, shortened: as §1

saracatinib = compound: CN1CCN(CCOc2cc(OC3CCOCC3)c3c(Nc4c(Cl)ccc5c4OCO5)ncnc3c2)CC1 [saracatinib]
Procedure, shortened: as §1

sotrastaurin = compound: CN1CCN(c2nc(C3=C(c4c[nH]c5ccccc45)C(=O)NC3=O)c3ccccc3n2)CC1 [sotrastaurin]
Procedure, shortened: as §1

alvocidib = compound: CN1CC[C@H](c2c(O)cc(O)c3c(=O)cc(-c4ccccc4Cl)oc23)[C@H](O)C1 [alvocidib]
Procedure, shortened: as §1

Tubastatin A = compound: CN1CCc2c(c3ccccc3n2Cc2ccc(C(=O)NO)cc2)C1 [Tubastatin A]
Procedure, shortened: as §1

[8] = compound: CNC(=O)C1=CC=CC=C1NC2=NC(=NC=C2Cl)NC3=C(C=C(C=C3)N4CCOCC4)OC
Procedure, shortened: as §1

defactinib = compound: CNC(=O)c1ccc(Nc2ncc(C(F)(F)F)c(NCc3nccnc3N(C)S(C)(=O)=O)n2)cc1 [defactinib]
Procedure, shortened: as §1

rucaparib = compound: CNCc1ccc(-c2[nH]c3cc(F)cc4c3c2CCNC4=O)cc1 [rucaparib]
Procedure, shortened: as §1

[9] = compound: CNc1nc(-c2ccc3c(N)n[nH]c3c2)cc(N2C[C@@H](C(=O)NC3CCCCC3)CC[C@H]2C)n1
Procedure, shortened: as §1

encorafenib = compound: COC(=O)N[C@@H](C)CNc1nccc(-c2cn(C(C)C)nc2-c2cc(Cl)cc(NS(C)(=O)=O)c2F)n1 [encorafenib]
Procedure, shortened: as §1

[10] = compound: COC(=O)[C@H](CCSC)NC(=O)C1=C(C=C(C=C1)NC[C@H](CS)N)C2=CC=CC=C2
Procedure, shortened: as §1

Chain of UniProt Q96MF7 (Q96MF7 whole entry, looked up): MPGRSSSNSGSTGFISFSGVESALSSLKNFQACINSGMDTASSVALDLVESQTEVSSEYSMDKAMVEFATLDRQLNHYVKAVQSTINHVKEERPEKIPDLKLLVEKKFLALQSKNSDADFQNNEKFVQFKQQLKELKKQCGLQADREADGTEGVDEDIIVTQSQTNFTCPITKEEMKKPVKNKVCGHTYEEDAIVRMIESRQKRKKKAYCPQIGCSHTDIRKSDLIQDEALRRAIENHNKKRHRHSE
Chain of UniProt P49116 (P49116 whole entry, looked up): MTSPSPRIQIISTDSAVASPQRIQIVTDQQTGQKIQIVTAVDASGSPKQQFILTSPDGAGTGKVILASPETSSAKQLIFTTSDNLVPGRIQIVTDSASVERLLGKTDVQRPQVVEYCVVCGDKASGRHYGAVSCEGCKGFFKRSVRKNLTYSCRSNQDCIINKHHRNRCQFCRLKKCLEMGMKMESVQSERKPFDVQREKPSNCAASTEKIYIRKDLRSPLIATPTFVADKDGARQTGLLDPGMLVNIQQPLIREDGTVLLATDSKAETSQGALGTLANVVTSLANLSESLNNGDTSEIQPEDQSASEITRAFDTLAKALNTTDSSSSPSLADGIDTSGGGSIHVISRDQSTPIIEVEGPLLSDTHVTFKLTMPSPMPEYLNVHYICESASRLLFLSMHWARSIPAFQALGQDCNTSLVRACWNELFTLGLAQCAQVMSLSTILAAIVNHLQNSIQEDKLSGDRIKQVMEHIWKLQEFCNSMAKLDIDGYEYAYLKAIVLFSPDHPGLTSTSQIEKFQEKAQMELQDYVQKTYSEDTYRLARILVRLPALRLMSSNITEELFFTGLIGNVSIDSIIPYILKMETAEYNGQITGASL
Chain of UniProt Q9H000 (Q9H000 whole entry, looked up): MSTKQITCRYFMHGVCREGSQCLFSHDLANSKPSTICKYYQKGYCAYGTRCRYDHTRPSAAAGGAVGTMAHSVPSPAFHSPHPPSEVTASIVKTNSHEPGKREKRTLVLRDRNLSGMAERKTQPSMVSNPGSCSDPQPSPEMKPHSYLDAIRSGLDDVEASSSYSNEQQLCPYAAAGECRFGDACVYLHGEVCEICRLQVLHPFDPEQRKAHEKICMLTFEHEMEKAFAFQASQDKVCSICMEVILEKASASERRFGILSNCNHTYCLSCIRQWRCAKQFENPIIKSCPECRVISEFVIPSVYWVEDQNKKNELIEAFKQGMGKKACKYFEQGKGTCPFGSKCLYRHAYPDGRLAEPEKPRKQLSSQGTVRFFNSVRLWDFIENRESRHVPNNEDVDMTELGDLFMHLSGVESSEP
Chain of UniProt O00567 (O00567 whole entry, looked up): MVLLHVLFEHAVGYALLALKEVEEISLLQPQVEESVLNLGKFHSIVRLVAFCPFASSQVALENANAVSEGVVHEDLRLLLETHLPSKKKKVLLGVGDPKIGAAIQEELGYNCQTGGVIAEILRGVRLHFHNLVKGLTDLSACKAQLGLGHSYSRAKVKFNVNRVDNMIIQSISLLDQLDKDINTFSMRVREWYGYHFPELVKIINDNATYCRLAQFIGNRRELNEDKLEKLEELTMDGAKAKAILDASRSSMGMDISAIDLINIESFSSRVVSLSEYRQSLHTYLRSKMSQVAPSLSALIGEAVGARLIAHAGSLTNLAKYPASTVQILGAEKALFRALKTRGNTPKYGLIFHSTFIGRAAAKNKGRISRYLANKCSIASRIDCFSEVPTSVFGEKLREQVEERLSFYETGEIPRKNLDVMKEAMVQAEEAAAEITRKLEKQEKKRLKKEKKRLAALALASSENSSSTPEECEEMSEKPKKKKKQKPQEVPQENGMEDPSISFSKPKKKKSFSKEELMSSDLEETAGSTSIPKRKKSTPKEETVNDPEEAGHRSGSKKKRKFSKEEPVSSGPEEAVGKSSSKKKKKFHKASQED
Chain of UniProt Q9UI09 (Q9UI09 whole entry, looked up): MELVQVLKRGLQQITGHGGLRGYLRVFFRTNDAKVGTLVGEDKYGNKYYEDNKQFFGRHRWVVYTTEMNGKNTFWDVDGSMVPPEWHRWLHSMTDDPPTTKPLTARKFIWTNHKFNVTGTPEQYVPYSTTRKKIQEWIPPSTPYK
Chain of UniProt Q9BZF1 (Q9BZF1 whole entry, looked up): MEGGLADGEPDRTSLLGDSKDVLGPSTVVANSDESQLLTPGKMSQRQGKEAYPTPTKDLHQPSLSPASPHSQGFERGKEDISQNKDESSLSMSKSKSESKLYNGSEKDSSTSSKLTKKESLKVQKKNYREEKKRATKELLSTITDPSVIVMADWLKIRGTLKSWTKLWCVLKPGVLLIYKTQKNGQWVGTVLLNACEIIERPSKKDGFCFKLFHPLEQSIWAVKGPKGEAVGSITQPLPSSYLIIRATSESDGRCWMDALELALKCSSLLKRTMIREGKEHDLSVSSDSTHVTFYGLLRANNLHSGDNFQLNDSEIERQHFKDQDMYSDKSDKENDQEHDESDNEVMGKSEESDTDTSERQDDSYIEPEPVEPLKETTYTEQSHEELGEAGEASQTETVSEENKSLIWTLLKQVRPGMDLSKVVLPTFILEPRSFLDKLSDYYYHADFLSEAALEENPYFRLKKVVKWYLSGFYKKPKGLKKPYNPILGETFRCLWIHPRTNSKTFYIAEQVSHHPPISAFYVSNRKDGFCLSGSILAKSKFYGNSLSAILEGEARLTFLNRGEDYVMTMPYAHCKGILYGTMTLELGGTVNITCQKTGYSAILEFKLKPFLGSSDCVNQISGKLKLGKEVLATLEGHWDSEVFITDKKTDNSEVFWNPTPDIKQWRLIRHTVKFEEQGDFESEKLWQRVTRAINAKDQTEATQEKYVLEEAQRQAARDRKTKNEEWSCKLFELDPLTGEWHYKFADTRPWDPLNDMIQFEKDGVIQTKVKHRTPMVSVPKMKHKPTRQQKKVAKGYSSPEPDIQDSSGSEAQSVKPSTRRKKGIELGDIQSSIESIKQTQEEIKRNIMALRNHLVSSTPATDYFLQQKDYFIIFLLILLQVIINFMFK
Chain of UniProt O43181 (O43181 whole entry, looked up): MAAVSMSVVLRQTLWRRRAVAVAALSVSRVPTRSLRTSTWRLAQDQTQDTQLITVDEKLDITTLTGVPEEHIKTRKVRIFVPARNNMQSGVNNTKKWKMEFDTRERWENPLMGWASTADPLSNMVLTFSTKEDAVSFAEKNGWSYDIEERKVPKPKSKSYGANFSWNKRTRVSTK
Chain of UniProt Q8WVJ2 (Q8WVJ2 whole entry, looked up): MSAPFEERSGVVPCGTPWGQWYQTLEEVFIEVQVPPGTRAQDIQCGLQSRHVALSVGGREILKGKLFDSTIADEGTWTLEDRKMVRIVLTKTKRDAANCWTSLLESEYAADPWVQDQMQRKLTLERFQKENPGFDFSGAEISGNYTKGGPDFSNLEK
Chain of UniProt O00566 (O00566 whole entry, looked up): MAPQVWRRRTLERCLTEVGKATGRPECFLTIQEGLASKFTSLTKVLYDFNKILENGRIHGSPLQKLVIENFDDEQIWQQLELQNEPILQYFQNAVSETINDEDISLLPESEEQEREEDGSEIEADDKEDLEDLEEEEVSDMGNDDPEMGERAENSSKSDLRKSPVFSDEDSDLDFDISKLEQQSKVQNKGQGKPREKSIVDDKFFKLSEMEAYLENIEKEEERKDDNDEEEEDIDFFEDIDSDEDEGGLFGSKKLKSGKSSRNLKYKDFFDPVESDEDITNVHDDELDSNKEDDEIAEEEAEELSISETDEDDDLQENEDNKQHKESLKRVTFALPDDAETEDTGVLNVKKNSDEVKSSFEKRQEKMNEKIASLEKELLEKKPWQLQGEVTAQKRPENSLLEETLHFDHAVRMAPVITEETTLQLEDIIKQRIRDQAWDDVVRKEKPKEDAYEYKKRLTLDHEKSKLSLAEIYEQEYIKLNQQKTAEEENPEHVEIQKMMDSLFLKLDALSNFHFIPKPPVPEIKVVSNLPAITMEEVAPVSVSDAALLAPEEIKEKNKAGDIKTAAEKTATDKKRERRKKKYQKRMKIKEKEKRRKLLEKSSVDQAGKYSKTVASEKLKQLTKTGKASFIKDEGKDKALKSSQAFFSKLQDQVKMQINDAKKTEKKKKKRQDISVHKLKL
Chain of UniProt Q7L1V2 (Q7L1V2 whole entry, looked up): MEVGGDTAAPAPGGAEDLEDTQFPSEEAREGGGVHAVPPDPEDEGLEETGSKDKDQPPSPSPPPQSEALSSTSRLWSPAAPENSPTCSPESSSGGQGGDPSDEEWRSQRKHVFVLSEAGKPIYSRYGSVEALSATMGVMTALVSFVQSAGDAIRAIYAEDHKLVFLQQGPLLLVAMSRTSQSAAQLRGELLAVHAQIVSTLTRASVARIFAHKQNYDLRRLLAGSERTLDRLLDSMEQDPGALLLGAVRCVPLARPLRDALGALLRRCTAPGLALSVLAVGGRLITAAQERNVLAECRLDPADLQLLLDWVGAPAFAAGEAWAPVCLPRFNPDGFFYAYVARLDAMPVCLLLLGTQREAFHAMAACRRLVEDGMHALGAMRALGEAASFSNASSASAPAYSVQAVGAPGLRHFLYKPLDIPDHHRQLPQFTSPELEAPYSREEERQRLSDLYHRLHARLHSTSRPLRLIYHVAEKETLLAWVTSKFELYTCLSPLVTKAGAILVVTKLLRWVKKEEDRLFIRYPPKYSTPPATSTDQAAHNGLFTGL
Chain of UniProt Q9H1E3 (Q9H1E3 whole entry, looked up): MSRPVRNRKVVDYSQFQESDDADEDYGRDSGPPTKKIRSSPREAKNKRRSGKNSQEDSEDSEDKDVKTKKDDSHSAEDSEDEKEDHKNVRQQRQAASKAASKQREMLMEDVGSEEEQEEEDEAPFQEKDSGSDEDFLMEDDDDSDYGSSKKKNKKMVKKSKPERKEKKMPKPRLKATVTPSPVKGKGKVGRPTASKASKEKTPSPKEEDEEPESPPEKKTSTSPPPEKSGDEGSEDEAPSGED
Chain of UniProt Q8WV92 (Q8WV92 whole entry, looked up): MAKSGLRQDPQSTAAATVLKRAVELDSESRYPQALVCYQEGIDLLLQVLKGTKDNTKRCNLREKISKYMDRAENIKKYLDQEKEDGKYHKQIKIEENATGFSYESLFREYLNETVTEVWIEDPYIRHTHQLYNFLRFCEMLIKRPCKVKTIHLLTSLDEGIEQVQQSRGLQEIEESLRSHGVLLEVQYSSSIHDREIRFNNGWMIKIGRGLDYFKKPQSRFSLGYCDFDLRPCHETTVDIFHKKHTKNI

Target | log2 fold change [1] | log2 fold change (volasertib) | log2 fold change [2] | log2 fold change (epoxomicin) | log2 fold change [3] | log2 fold change [4] | log2 fold change [5] | log2 fold change (rosiglitazone) | log2 fold change [6] | log2 fold change [7] | log2 fold change (saracatinib) | log2 fold change (sotrastaurin) | log2 fold change (alvocidib) | log2 fold change (Tubastatin A) | log2 fold change [8] | log2 fold change (defactinib) | log2 fold change (rucaparib) | log2 fold change [9] | log2 fold change (encorafenib) | log2 fold change [10]
NDUFS4 (UniProt O43181) | 0.052 | 0.074 | -0.037 | -0.025 | -0.007 | 0.071 | -0.079 | -0.046 | 0.033 | -0.013 | 0.117 | 0.1 | 0.049 | -0.082 | -0.025 | 0.035 | 0.011 | -0.074 | -0.051 | 0.079
NDUFA12 (UniProt Q9UI09) | -0.135 | -0.244 | 0.081 | 0.046 | -0.063 | -0.173 | 0.119 | 0.082 | -0.054 | -0.632 (active) | 0.029 | -0.017 | -0.094 | 0 | -0.027 | -0.037 | -0.061 | 0.031 | 0.05 | -0.018
NUCKS1 (UniProt Q9H1E3) | -0.061 | -0.012 | -0.028 | 0.016 | 0.033 | 0.014 | -0.073 | 0.001 | -0.043 | -0.083 | 0.006 | 0.075 | 0.115 | -0.006 | -0.167 | 0.048 | 0.027 | -0.071 | -0.068 | -0.006
MON1B (UniProt Q7L1V2) | -0.002 | -0.183 | -0.021 | -0.028 | -0.025 | 0.013 | -0.024 | 0.016 | -0.011 | -0.377 (active) | 0.005 | -0.028 | -0.057 | 0.048 | -0.011 | 0.016 | -0.015 | -0.036 | 0.037 | -0.013
MKRN2 (UniProt Q9H000) | -0.08 | -0.633 (active) | 0.106 | -0.068 | -0.064 | 0.193 | 0.126 | 0.063 | 0.152 | 0.082 | -0.203 | -0.024 | -0.002 | 0.177 | -0.08 | -0.049 | 0.258 | 0.007 | 0.109 | -0.005
OSBPL8 (UniProt Q9BZF1) | -0.068 | -0.026 | 0.062 | -0.118 | 0.271 | 0.061 | 0.055 | 0.031 | 0.09 | -0.114 | -0.175 | -0.054 | -0.011 | 0.078 | 0.11 | 0.025 | 0.232 | 0.488 (active) | 0.167 | -0.078
MPHOSPH10 (UniProt O00566) | 0.099 | -0.155 | 0.084 | -0.26 | -0.028 | 0.182 | -0.012 | 0.089 | 0.314 | 0.133 | -0.123 | -0.061 | 0.086 | 0.098 | -0.023 | 0.11 | 0.229 | -0.081 | 0.214 | 0.045
NUDCD2 (UniProt Q8WVJ2) | -0.177 | -0.566 (active) | 0.056 | -0.098 | -0.042 | 0.021 | 0.081 | 0.093 | 0.023 | -0.291 | -0.115 | -0.123 | -0.139 | 0.051 | 0.002 | -0.256 | -0.053 | 0 | 0.048 | 0
MRPS35 (UniProt P82673) | 0.064 | 0.014 | 0.029 | 0.048 | -0.054 | -0.076 | 0.027 | -0.08 | -0.013 | -0.007 | -0.18 | -0.033 | 0.01 | 0.078 | -0.022 | 0.043 | 0.071 | 0.062 | 0.039 | 0.007
NT5DC1 (UniProt Q5TFE4) | 0.165 | 0.051 | -0.026 | 0.045 | 0.015 | -0.054 | 0.014 | 0.008 | -0.037 | -0.063 | -0.012 | 0.026 | -0.049 | 0 | 0.115 | -0.004 | -0.057 | -0.058 | -0.029 | 0.037
NR2C2 isoform 2 (UniProt P49116) | 0.051 | -0.102 | 0.055 | 0.036 | -0.015 | 0.049 | -0.069 | 0.022 | 0.036 | 0.046 | 0.052 | -0.041 | 0.077 | -0.013 | 0.005 | 0.001 | 0.071 | -0.044 | 0.053 | 0.028
MRPL34 (UniProt Q9BQ48) | 0.061 | 0.029 | -0.007 | -0.042 | -0.042 | 0.109 | -0.065 | -0.028 | 0.232 | 0.048 | -0.09 | 0 | 0.117 | 0.119 | 0.086 | 0.138 | 0.101 | 0.169 | 0.055 | 0.035
NOP56 (UniProt O00567) | 0.141 | 0.238 | 0.034 | -0.44 | -0.006 | 0.066 | -0.208 | -0.079 | 0.299 | 0.168 | -0.034 | 0.018 | 0.104 | -0.01 | -0.067 | 0.375 | 0.233 | -0.028 | 0.057 | 0.007
NSMCE2 (UniProt Q96MF7) | 0.072 | -0.032 | -0.003 | -0.089 | 0.025 | 0.079 | -0.007 | 0.119 | 0.059 | 0.397 (active) | -0.019 | -0.095 | -0.004 | 0 | 0.031 | -0.06 | 0.076 | -0.076 | -0.001 | 0.025
MITD1 (UniProt Q8WV92) | -0.16 | -0.266 | 0.077 | 0.147 | 0.117 | 0.057 | 0.049 | -0.016 | 0.079 | -0.365 | -0.031 | -0.002 | -0.005 | 0.161 | -0.146 | 0.133 | 0.097 | -0.112 | -0.018 | -0.043
